40 compounds from PubChem BioAssay (Tox21) can be followed below.

The structures appear in SMILES notation. The source made the active and inactive calls. Calls come from the whole dose curve; as a rule, active = well fitted curve in the direction sought with a large enough effect in the repeat runs; inconclusive = weak or mixed curves; inactive = flat fitted curve, though single readings scatter.

This test can be described thus: qHTS assay to test for compound auto fluorescence at 590 nm (red) in HepG2 cell free culture (AID 720684). Conditions: cell-free medium autofluorescence, red 540/590 nm; series mostly up to 91.3 µM. The text has this: U.S. Tox21 Program National Center for Advancing Translational Sciences [NCATS] NIH Chemical Genomics Center [NCGC] U.S. Environmental Protection Agency [EPA] National Institutes of Environmental Health Sciences [NIEHS] National Toxicology Program [NTP] U.S. Food and Drug Administration [FDA] Tox21 Assay Overview: Compound auto fluorescence often interferes with screening of the compound library against various biological targets and signaling pathways. Some of these compounds may have fluorophoric properties. Such properties may interfere with the assay outputs resulting in false positives and/or negatives. To decrease such complications and ensure the compound activities are relevant in terms of biological response, the Tox21 10K compound library was screened for auto fluorescence. From the fluorophores used as reporter signals in our screening assays, the auto fluorescence equivalencies of compounds against three fluorophores have been evaluated: Triamterene, Fluorescein and Rose Bengal sodium for blue, green and red fluorescence, respectively. The fluorescence intensities were measured using Excitation/Emission wavelengths at 405/460nm, 485/535nm and 540/590nm for blue, green and red labels, respectively. This assay includes the red fluorescence data.
Tox21 Assay Protocol Summary: 5 uL of culture medium (MEM containing 10% FBS) per well was dispensed into black wall/clear bottom 1536-well plates using a Multidrop Combi Dispenser (ThermoFisher Scientific, Waltham, MA). After 23 nL compound or DMSO vehicle was transferred into assay plate by a pintool work station (Kalypsys, San Diego, CA), fluorescence intensities in the assay plates were measured by an Envision (PerkinElmer, Shelton, CT) plate reader using three labels for measuring blue, green and red fluorescence at […] 460, 535 and 590nm respectively.
(In qHTS, concentration-response curves come from the screen itself.)
With `CC(C)(CO)CO`, the compound was classed as inactive. Consider `O=C(Cl)c1ccc(C(=O)Cl)cc1`, for which the compound was called inactive. As for `CO[Si](CCCNCCN)(OC)OC`, the outcome was inactive. As for `COc1ccc2cc3[n+](cc2c1OC)CCc1cc2c(cc1-3)OCO2`, the entry is “inactive”; as for `COC(=O)CCCCC(=O)OC`, “inactive”; as for `CCCCC(CC)COC(=O)c1ccc(C(=O)OCC(CC)CCCC)cc1` (stereo not given), “inactive”.

Turning to `CC(COCC(C)OC(=O)c1ccccc1)OC(=O)c1ccccc1` (stereo not given), the compound was classed as inactive. As to `CCCCCCC(=O)O`, the result was inactive.

Consider `CC1(C)[C@@H](O[C@H]2O[C@H](C(=O)O)[C@@H](O)[C@H](O)[C@H]2O[C@@H]2O[C@H](C(=O)O)[C@@H](O)[C@H](O)[C@H]2O)CC[C@]2(C)[C@H]3C(=O)C=C4[C@@H]5C[C@@](C)(C(=O)O)CC[C@]5(C)CC[C@@]4(C)[C@]3(C)CC[C@@H]12`, for which the outcome was inactive. Consider `CC/C=C(\C(=O)N[C@@H]1C(=O)N2C(C(=O)OCOC(=O)C(C)(C)C)=C(COC(N)=O)CS[C@H]12)c1csc(N)n1`, for which the call was inactive. Turning to `COC(=O)OC`, the outcome was inactive. `CCCCCCCC(=O)O`: the compound was called inactive. As to `NCCNCCNCCN`, the call was inactive. To `CC1(C)C(=O)N(Cl)C(=O)N1Cl` belongs “inactive”.

`NC(=O)c1ncn([C@@H]2O[C@H](CO)[C@@H](O)[C@H]2O)n1`: the compound was called inactive.

For the compound `CC(O)CNCC(C)O` (stereo not given), the compound was called inactive. As for `C[Si](C)(C)N[Si](C)(C)C`, the entry is “inactive”; as for `COc1ccccc1[N+](=O)[O-]`, “inactive”; as for `OCCOCCOCCOCCOCCO`, “inactive”. Take `COc1cc(NC(=O)CC(C)=O)c(OC)cc1Cl`: the result was inactive.

Consider `C[n+]1ccn(CCO)c1`, for which the compound was classed as inactive. As for `O=C(NCC1CCCCN1)c1cc(OCC(F)(F)F)ccc1OCC(F)(F)F` (stereo not given), the entry is “inactive”.

On to `c1cnc2c(c1)ccc1cccnc12`, for which the outcome was inactive.

Turning to `N[C@@H](Cc1cc(I)c(Oc2ccc(O)c(I)c2)c(I)c1)C(=O)O`, the compound was called inactive. As for `CCCCCCCCCCCC(=O)N(C)CC(=O)O`, the entry is “inactive”; as for `O=C1C(N(CO)C(=O)NCO)N(CO)C(=O)N1CO` (stereo not given), “inactive”. In the case of `COc1ccc(N)c(OC)c1`, the call was inactive. Consider `CCOC(=O)CC(=O)OCC`, for which the compound was called inactive.

Turning to `CCn1cc(C(=O)O)c(=O)c2cc3c(cc21)OCO3`, the compound was called inactive. For the compound `Cc1cc(C)c(O)c(C)c1`, the compound was called inactive. To `CC(C)c1ccc(C(C)C)cc1` belongs “inactive”. As to `O=[N+]([O-])c1ccccc1C(F)(F)F`, the call was inactive. To `NC(N)=S` belongs “inactive”; to `O=C1CCCCCCCCCCC1`, “inactive”.

Take `OC[C@H]1O[C@@H](Oc2ccc(O)cc2)[C@H](O)[C@@H](O)[C@@H]1O`: the call was inactive. As for `C=C1C[C@]23C[C@@]1(O)CC[C@H]2[C@@]12C=C[C@H](O)[C@@](C)(C(=O)O1)[C@H]2[C@@H]3C(=O)O`, the entry is “inactive”; as for `CC[N+](CC)(CC(=O)Nc1c(C)cccc1C)Cc1ccccc1`, “inactive”. As for `COc1c(Cl)ccc(Cl)c1C(=O)O`, the result was inactive.

With `CCc1cccc(CC)c1N`, the compound was called inactive. Turning to `Cc1ccccc1Cl`, the call was inactive.
